# Laboratory results published in publication PMC7862700, “An all-to-all approach to the identification of sequence-specific readers for epigenetic DNA modifications on cytosine”.
# Columns and labels:
# Assay in all cases: DAPPL (digital affinity profiling via proximity ligation, sequencing); 10 mM Tris-HCl pH 7.5, 50 mM NaCl, 1 mM DTT, 4% glycerol, room temperature, 30 min; GST-TFs on glutathione beads, 16-mer random dsDNA library, 0.1% formaldehyde crosslink after washing; high values mean tight binding
# [1] = molecular target: T1, FEV (Homo sapiens, UniProt Q99581 1-238); conditions: protein: recombinant; tags: N-terminal GST; dsDNA, one strand shown
# T1 sequence: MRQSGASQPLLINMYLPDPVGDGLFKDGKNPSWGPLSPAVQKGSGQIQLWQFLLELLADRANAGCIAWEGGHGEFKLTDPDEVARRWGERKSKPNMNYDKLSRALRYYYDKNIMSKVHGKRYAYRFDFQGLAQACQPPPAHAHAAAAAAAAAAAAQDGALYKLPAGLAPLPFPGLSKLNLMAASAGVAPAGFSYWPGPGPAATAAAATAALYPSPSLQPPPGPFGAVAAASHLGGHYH
# Outline: (§1)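 The binding signal reported is, for every hexamer, its read frequency for a factor over its read frequency for the tag-only sample. Reads came from pools of yeast-expressed, GST-fused human transcription factors on glutathione beads, barcoded with DNA and mixed with that sample, which were incubated with 200 nmole of a random double-stranded 16-mer DNA library in Tris/NaCl/DTT/glycerol buffer at room temperature for 30 min. After washing, the pools were crosslinked with 0.1% formaldehyde, proximity-ligated with BsaI/T4 ligase for 1 h at 37 °C, PCR-amplified and sequenced on an Illumina NextSeq500.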
# [2] = molecular target: ETV5 (Homo sapiens, UniProt P41161 1-510); conditions: protein: recombinant; tags: N-terminal GST; dsDNA, one strand shown
# Outline: as §1
# [3] = molecular target: HSF1 (Homo sapiens, UniProt Q00613 1-529); conditions: protein: recombinant; tags: N-terminal GST; chain copies: 3; dsDNA, one strand shown
# Outline: as §1
# [4] = molecular target: T2, SPIC (Homo sapiens, UniProt Q8N5J4 1-248); conditions: protein: recombinant; tags: N-terminal GST; dsDNA, one strand shown
# T2 sequence: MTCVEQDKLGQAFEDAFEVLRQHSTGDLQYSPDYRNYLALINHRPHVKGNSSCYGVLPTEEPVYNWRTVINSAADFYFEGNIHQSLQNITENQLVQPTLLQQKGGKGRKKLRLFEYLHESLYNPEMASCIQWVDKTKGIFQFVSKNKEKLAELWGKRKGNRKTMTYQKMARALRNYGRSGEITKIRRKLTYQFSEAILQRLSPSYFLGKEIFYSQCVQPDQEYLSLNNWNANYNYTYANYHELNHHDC
# Outline: as §1
# [5] = molecular target: ELF4 (Homo sapiens, UniProt Q99607 1-663); conditions: protein: recombinant; tags: N-terminal GST; dsDNA, one strand shown
# Outline: as §1
# [6] = molecular target: T3, ELK4 (Homo sapiens, UniProt P28324-2 1-405); conditions: protein: recombinant; tags: N-terminal GST; dsDNA, one strand shown
# T3 sequence: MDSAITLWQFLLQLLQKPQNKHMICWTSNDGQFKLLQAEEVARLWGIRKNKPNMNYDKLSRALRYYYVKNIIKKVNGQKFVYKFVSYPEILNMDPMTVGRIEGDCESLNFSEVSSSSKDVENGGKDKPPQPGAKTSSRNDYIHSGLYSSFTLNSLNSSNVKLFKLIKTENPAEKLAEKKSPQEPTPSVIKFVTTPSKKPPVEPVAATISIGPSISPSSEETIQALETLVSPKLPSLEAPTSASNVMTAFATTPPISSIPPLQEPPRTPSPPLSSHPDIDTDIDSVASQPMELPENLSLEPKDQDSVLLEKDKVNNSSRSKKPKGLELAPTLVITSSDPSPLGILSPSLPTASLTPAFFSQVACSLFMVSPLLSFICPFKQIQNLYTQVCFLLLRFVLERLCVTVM
# Outline: as §1
# [7] = molecular target: T4, ETV2 (Homo sapiens, UniProt O00321 1-342); conditions: protein: recombinant; tags: N-terminal GST; dsDNA, one strand shown
# T4 sequence: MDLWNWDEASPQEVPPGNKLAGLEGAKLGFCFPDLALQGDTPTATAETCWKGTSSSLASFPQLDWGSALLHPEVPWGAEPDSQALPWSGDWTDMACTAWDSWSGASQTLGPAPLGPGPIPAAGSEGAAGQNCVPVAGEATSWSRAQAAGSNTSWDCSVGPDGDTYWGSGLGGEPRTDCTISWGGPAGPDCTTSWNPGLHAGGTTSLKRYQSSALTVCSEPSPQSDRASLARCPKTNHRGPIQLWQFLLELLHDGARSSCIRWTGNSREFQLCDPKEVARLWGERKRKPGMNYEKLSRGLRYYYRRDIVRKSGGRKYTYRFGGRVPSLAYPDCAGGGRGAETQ
# Outline: as §1
# [8] = molecular target: T5, ELF3 (Homo sapiens, UniProt P78545 1-371); conditions: protein: recombinant; tags: N-terminal GST; dsDNA, one strand shown
# T5 sequence: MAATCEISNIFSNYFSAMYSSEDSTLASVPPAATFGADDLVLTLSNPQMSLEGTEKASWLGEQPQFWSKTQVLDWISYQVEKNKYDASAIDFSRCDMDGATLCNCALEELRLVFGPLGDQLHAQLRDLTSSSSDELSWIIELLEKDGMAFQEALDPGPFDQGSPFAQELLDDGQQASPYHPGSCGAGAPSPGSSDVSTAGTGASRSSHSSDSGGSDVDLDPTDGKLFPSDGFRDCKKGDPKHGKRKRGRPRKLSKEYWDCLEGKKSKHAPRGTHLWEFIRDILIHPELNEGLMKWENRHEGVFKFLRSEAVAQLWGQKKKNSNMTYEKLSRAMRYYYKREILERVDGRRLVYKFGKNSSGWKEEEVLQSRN
# Outline: as §1
# [9] = molecular target: CRX (Homo sapiens, UniProt O43186 1-299); conditions: protein: recombinant; tags: N-terminal GST; dsDNA, one strand shown
# Outline: as §1
# [10] = molecular target: ETV1 (Homo sapiens, UniProt P50549 1-477); conditions: protein: recombinant; tags: N-terminal GST; dsDNA, one strand shown
# Outline: as §1
# Sequence of ELF4 (Q99607 whole entry): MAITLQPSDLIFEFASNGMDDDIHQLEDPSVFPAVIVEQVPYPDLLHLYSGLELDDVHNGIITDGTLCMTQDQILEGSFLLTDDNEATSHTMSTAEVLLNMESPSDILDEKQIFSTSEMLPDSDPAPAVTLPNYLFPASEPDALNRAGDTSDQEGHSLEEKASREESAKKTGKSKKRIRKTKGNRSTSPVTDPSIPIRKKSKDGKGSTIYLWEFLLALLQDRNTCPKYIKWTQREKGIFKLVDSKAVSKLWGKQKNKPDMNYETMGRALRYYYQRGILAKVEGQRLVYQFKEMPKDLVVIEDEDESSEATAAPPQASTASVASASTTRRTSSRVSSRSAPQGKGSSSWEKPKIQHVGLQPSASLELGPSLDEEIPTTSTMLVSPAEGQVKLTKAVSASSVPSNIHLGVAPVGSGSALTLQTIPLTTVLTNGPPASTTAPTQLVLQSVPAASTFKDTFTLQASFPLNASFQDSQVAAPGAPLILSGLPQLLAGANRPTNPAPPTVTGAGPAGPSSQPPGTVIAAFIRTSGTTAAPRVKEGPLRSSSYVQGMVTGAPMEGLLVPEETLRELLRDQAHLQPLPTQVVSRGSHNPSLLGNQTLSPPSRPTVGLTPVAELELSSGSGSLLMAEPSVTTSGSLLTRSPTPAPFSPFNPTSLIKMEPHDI
# Sequence of ETV5 (P41161 whole entry): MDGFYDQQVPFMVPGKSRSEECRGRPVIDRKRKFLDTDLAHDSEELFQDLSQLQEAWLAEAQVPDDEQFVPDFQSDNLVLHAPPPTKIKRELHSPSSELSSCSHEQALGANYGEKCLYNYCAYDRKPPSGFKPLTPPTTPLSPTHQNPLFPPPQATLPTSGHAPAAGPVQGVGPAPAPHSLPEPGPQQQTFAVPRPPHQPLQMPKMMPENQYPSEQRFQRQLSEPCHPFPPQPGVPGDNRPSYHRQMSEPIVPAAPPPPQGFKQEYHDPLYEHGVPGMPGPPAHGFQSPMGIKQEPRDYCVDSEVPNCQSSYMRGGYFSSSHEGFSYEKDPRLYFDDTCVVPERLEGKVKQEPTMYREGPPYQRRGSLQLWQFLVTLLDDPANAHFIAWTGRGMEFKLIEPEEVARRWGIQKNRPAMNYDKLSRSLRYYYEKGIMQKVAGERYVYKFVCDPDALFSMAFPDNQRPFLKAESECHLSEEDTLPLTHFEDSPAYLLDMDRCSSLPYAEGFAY
# Sequence of ETV1 (P50549 whole entry): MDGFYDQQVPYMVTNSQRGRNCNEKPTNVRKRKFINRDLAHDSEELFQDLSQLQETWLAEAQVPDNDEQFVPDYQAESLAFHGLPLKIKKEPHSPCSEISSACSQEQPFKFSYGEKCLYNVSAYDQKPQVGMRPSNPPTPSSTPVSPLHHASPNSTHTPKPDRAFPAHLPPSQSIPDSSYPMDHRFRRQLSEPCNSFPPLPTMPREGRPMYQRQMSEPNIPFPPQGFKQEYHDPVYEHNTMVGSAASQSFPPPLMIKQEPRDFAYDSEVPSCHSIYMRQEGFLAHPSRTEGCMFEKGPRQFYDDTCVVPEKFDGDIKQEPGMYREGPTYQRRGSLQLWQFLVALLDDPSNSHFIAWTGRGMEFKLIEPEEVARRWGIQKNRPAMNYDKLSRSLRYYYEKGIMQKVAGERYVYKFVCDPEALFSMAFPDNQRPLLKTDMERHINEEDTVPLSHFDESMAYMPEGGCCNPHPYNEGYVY
# Sequence of HSF1 (Q00613 whole entry): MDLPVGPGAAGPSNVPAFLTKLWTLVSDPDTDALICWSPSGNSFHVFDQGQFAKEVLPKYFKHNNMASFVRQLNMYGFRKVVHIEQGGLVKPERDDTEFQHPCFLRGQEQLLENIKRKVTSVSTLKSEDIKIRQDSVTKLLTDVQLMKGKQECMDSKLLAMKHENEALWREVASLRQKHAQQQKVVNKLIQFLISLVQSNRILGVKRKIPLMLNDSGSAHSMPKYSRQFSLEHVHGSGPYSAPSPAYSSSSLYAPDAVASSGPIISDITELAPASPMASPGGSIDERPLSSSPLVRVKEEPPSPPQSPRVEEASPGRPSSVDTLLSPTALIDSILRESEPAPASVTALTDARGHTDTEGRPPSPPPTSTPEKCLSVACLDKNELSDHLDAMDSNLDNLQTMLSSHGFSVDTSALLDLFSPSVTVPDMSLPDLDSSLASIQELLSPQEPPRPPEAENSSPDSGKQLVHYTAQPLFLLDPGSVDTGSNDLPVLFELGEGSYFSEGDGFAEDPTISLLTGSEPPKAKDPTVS
# Sequence of CRX (O43186 whole entry): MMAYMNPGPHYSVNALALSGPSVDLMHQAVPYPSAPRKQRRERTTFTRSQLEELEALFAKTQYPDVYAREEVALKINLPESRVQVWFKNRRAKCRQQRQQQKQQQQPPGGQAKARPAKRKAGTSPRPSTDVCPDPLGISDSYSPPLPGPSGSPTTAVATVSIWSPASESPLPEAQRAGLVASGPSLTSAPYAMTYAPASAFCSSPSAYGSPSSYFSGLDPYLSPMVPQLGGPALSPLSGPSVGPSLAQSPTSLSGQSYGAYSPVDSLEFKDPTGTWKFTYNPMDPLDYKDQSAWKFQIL
sequence,measurement,setting,value
GCTACT,binding signal,[1],"1.43 fold enrichment (6-mer frequency, TF over GST control)"
same,binding signal,[2],"1.39 fold enrichment (6-mer frequency, TF over GST control)"
same,binding signal,[3],"1.07 fold enrichment (6-mer frequency, TF over GST control)"
same,binding signal,[4],"1.3 fold enrichment (6-mer frequency, TF over GST control)"
same,binding signal,[5],"1.28 fold enrichment (6-mer frequency, TF over GST control)"
same,binding signal,[6],"1.38 fold enrichment (6-mer frequency, TF over GST control)"
same,binding signal,[7],"1.17 fold enrichment (6-mer frequency, TF over GST control)"
same,binding signal,[8],"1.47 fold enrichment (6-mer frequency, TF over GST control)"
same,binding signal,[9],"1.09 fold enrichment (6-mer frequency, TF over GST control)"
same,binding signal,[10],"1.32 fold enrichment (6-mer frequency, TF over GST control)"
